12-hLO inh: qHTS Assay for Inhibitors of 12-hLO (12-human lipoxygenase). Potency, µM (series often up to 57.1 µM), without a hit: at the highest dose activity change, negative = inhibition, usual class: inhibitors. hit rate 0.12% among 150,000. purified 12-hLO, xylenol orange hydroperoxide absorbance; further: potency means the concentration at half of the fitted maximal effect; nearly all actives have a fitted effect of over 55% in size
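150 nM 12hLO, 25 mM Hepes pH 7.0 + 0.01% Triton X-100; cpd preinc 15 min RT; 40 uM arachidonic acid, 30 min RT; Fe-XO 30 min; A573/A405 ratio as read-out.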
IMPase cell inh: qHTS Assay for Identifying the Cell-Membrane Permeable IMPase Inhibitors. Inositol monophosphatase 1 (Rattus norvegicus), P97697. CHO-M1 cells, IP1 accumulation, HTRF TR-FRET ratio. inhibition (IP1 accumulation), % at 46.1 µM. 120,000 tested, under 10 active; active means well fitted curve in the direction sought with a large enough effect in the signal ratio, not every such curve was filed as active; inconclusive means small, poorly fitted or top-dose-only effect, or a change in a side signal; inactive means no such curve, though single readings can be large or run the other way; the % refers to the signal ratio;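 further: cells stimulated with carbachol in lithium chloride buffer; plate controls were DMSO basal wells for no effect and reference inhibitor wells for full effect; higher means more IMPase inhibition seen as more IP1 and lower FRET ratio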
Target sequence (P97697 whole entry, looked up): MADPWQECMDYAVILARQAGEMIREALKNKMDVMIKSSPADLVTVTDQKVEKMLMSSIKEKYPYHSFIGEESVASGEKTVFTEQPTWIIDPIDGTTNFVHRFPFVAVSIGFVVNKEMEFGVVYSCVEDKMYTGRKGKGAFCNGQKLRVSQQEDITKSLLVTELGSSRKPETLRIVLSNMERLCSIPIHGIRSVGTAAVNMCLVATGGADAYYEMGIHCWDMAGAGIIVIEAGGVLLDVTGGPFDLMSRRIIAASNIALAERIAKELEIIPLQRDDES
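Seeded CHO-M1 cells were dosed with compound at up to 46 uM, stimulated with carbachol for 30 min, then lysed in IP-One detection reagents. Higher IP1 lowers the TR-FRET signal.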
PNC inhibitor: High Content Assay for Compounds that inhibit the Assembly of the Perinucleolar Compartment; activity change (PNC), negative = inhibition, % at 10 µM; hit rate 3.1% among 140,000; PC3M PTB-GFP, PNC prevalence imaging, 16 h; stronger effect = lower value;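 active means readout at or below -70, meaning at least 70% loss of cells showing the perinucleolar compartment, a nuclear body marking cancer cells; inconclusive means readout between -30 and a set limit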;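 further: plate controls were DMSO wells for no effect and camptothecin positive control wells for full effect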
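Compounds are pinned in duplicate onto adhered PC3M cells stably expressing GFP-tagged PTB and incubated 16 h at 37 C. Cells are then fixed, nuclei stained with Hoechst, and PNC-positive cells counted.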
ALOX15B inhib: qHTS Assay for Inhibitors of 15-hLO-2 (15-human lipoxygenase 2); Polyunsaturated fatty acid lipoxygenase ALOX15B (Homo sapiens), O15296; purified 15hLO-2, xylenol orange hydroperoxide absorbance; Potency, µM (doses to about 57.1 µM), without a hit: top-dose activity change, negative = inhibition, actives largely listed as inhibitors; hit rate 0.56% among 110,000; further: potency means the concentration at half of the fitted maximal effect; nearly all actives have a fitted effect of over 60% in size
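Screening format was qHTS against 50 nM purified 15hLO-2 in Hepes pH 7.5 with detergent. Activity follows hydroperoxide formation from 45 uM arachidonic acid, measured as 573:405 nm absorbance ratio of the ferric-xylenol orange complex.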
The depositor's hits bear a star; u = inconclusive; x = no result shown; [ ] = remark or other dose. A selection: hits, their analogues and other compounds. The true share with any hit is near 3%. Unless noted, the call rests on the fitted dose curve; in most records, active means well fitted curve in the direction sought with a large enough effect; inconclusive means small, poorly fitted or top-dose-only effect, or another doubt; inactive means no such curve, though single readings can be large; an effect the other way counts as inactive or inconclusive. Unless noted, on the % scale 0 is the no-effect control and ±100 the full control effect.

SMILES	12-hLO inh	IMPase cell inh	PNC inhibitor	ALOX15B inhib
CCCOc1c(Br)cc(C2C3=C(CCCC3=O)N(C)C3=C2C(=O)CCC3)cc1OC	-5%	x	-98*	x
Cc1cccc(NC(=S)NCCc2c[nH]c3ccccc23)c1	u	x	-1	x
CCOc1ccccc1NC(=O)COC(=O)CN(C)S(=O)(=O)c1ccc(C)cc1	5%	x	0	x
Cc1ccc(C(=O)OCC(=O)NC(=O)c2cccn2C)cc1	-1%	-6	-81*	-6%
CC(=O)Nc1ccc(/C=C(\C#N)C(=O)NCc2ccccc2)cc1	-2%	x	49	x
CC1=C(C(=O)Nc2ccccc2)C(CC(C)C)n2nc(SCc3ccccc3C)nc2N1 (configuration not stated)	x	0	x	x
COc1cc(OC)cc(C(=O)Nc2c(F)cccc2F)c1	-5%	3	-119*	x
COc1cc(OC)c(N2CC34C=CC(O3)C(C(=O)O)C4C2=O)cc1Cl (configuration not stated)	4%	-2	-92*	-3%
COc1nc(-c2ccc(C)cc2)ccc1-c1noc(-c2ccc(C(C)(C)C)cc2)n1	x	3	x	x
C/C(=N\Nc1nc2ccccc2s1)c1cccs1	13µM*	x	-5	x
CCOc1ccc(-n2nc(C(=O)N3CCN(CC)CC3)c3ccccc3c2=O)cc1	4%	0	-86*	x
CC(=O)c1ccc(N2CCN(C(=O)c3cc(-c4ccc5c(c4)OCO5)nc4ccccc34)CC2)cc1	-10%	-1	u	-16%
Cc1cccc(NC(=O)c2cc(NC(=O)c3ccco3)ccc2Cl)n1	-2%	5	-110*	3%
COC(=O)CC1C(C)(C)C2(O)OC34CC2C(=O)[C@@]1(C)C3CC[C@]1(C)C4=CC(=O)OC1c1ccoc1 (some centres not stated)	1%	x	x	-4%
O=C1C2C3C=CC([C@@H]2C(=O)N1Cc1cccnc1)C31CC1 (some centres not stated)	1%	-2	71	6%
COc1ccc2c(c1)sc1nc(-c3ccccc3)cn12	-4%	0	-96*	-7%
CCOC(=O)c1c(C)c(C(=O)NC(C)COC)c(C)n1CC (configuration not stated)	3%	7	-102*	-2%
O=C(NC(=S)N1CCCCC1)C12CC3CC(CC(C3)C1)C2	-21%	5	-24	u
COc1cc(/C=N/N(C)c2ccccc2)cc(Cl)c1O	u	9	u	10µM*
CC(C)(C)c1ccc(C(=O)Nc2ccccc2NC(=O)c2ccco2)cc1	7%	9	56	x
COc1ccc(-c2csc(Cc3nnc4n3CCCCC4)n2)cc1	-1%	-5	u	4%
CC[C@H](CO)NCCN[C@H](CC)CO	-1%	x	-115*	x
COc1ccc(C(=O)Nc2ccc(N3CCN(C(=O)C(C)C)CC3)cc2)cc1[N+](=O)[O-]	-1%	x	u	x
CCc1ccc(NC(=S)Nc2ccc3cn[nH]c3c2)cc1	0%	x	11	x
CCOc1cc(NC(=S)Nc2cccc(OC)c2)c(OCC)cc1NC(=O)C1CC1	u	22	-106*	u
SMILES	12-hLO inh	IMPase cell inh	PNC inhibitor	ALOX15B inhib
NCCOc1ccccc1Cc1ccccc1	6%	13	5	43%
O=C(Nc1ccc2c(c1)OCCO2)C1CCN(C(=O)c2ccc(Br)cc2)CC1	3%	7	6	-2%
Clc1ccc(N2COC3c4cccc5cccc(c45)C32)cc1 (configuration not stated)	2%	3	-100*	x
COc1ccc(C)cc1NC(=O)CN(c1ccc(F)cc1)S(C)(=O)=O	-4%	1	-94*	6%
O=C(NCc1cccs1)c1cc(-c2cccc(Cl)c2)on1	-5%	2	-124*	4%
Cc1ccc(S(=O)(=O)NNc2ccccc2)cc1	16µM*	9	-16	u
O=C(CN1CCN(c2ccccc2)CC1)Nc1ccc(OCc2ccccc2)cc1	-1%	4	12	42%
c1ccc(-n2ncc3c(NCc4ccco4)ncnc32)cc1	-3%	3	31	9%
O=C(Nc1ccc(-c2nc3c(ccc4ccccc43)o2)cc1)c1ccco1	-4%	-10	-1	-4%
CCN1CCN(Cc2ccc(OCc3ccccc3)cc2)CC1	4%	15	35	32%
Cn1c[n+](C)cc1-c1ccc(/C(N)=N/O)cc1	-3%	x	-80*	x
C=CCN1c2ccccc2[C@]23C[C@@H](C(=O)OC)N(S(=O)(=O)c4cccs4)C2=NC(C(=O)OC)=C(C(=O)OC)[C@H]13	-2%[11.4 µM]	x	x	x
COc1ccccc1N(CC(=O)NCc1ccccc1)C(=O)CCC(=O)Nc1ccccn1	2%	6	-100*	x
O=C(N/N=C/c1cc(Cl)ccc1O)c1ccc(Br)cc1	-17%	x	-107*	x
Cc1ccc(C)c(N=C2CCCN2Cc2ccccc2)c1C#N	-4%	19	-119*	x
Cc1cc(C)nc(N2CCCC(C(=O)Nc3nnc(C(C)C)s3)C2)n1 (configuration not stated)	-2%	-6	-100*	x
Cc1c(-c2ccccc2)[n+](=O)c2c(n1[O-])CCCCC2	-2%	x	-1	x
O=C(Nc1ccc(SC(F)F)cc1)C12CCC(CC1)C2	-2%	-2	-113*	x
CC1CCCN(C(=S)Nc2ccc3nc4n(c(=O)c3c2)CCCCC4)C1 (configuration not stated)	-1%	2	-119*	x
COc1ccc(C2CC(=O)C3=C(C2)Nc2ncnn2C3c2ccccc2C)cc1 (configuration not stated)	-7%	-5	35	15%
OCCNc1nc(C2CC2)nc2c1nnn2Cc1ccccc1Cl	1%	-1	u	-7%
CCC(=O)N1CCc2cc(Br)cc(S(=O)(=O)CCC(=O)NCc3ccco3)c21	1%	2	-119*	x
CC(C)=CCC/C(C)=C/C=N/NC(=O)c1ccccc1[N+](=O)[O-]	-16%	-2	-10	-2%
N#Cc1nc(-c2cccc3ccccc23)oc1N1CCCCC1	-3%	-1	49	8%
O=C(NNC(=O)c1cccnc1)Nc1cccc(Cl)c1Cl	-2%	-4	u	x
SMILES	12-hLO inh	IMPase cell inh	PNC inhibitor	ALOX15B inhib
N#CC1=C2SCC(O)(c3ccccc3)N2C(=O)CC1c1cccs1 (configuration not stated)	-19%	u	-89*	-14%
COC(=O)c1ccc(Cl)cc1NC(=O)/C=C/c1ccc(C)o1	-1%	x	-124*	x
CCOc1ccccc1OCCOCCN1CC(C)OC(C)C1 (configuration not stated)	-3%	4	-87*	-11%
COc1ccnc(CSC(N)=Nc2ccccc2OC)c1	-1%	-4	-81*	x
Cc1nc2c(cc1C(=O)N/N=C/c1ccc(O)c(O)c1)c(=O)n(C)c(=O)n2C	2%	x	-89*	x
CCOC(=O)C1=C(C)N=C2SC(C)C(=O)N2C1c1ccc(OC(C)=O)c(OC)c1 (configuration not stated)	-5%	3	-100*	x
Cc1[nH]c2ccccc2c1C(=O)CN1CCCCC1C (configuration not stated)	-20%	-1	-96*	4%
COc1cc(C2C=C(C34CC5CC(CC(C5)C3)C4)NC(=S)N2)cc(OC)c1OC (configuration not stated)	11µM*	7	-17	-27%
O=C(Cn1cnc2scc(-c3ccccc3)c2c1=O)N1CCOCC1	-4%	12	11	5%
O=C(OCC1OC(OC(=O)c2cc(O)c(O)c(OC(=O)c3cc(O)c(O)c(O)c3)c2)[C@@H](OC(=O)c2cc(O)c(O)c(OC(=O)c3cc(O)c(O)c(O)c3)c2)C(OC(=O)c2cc(O)c(O)c(OC(=O)c3cc(O)c(O)c(O)c3)c2)C1OC(=O)c1cc(O)c(O)c(OC(=O)c2cc(O)c(O)c(O)c2)c1)c1cc(O)c(O)c(OC(=O)c2cc(O)c(O)c(O)c2)c1 (some centres not stated)	0.56µM*	x	x	1.6µM*
COc1ccccc1NC(C)C(=O)Nc1ccc(C(C)=O)cc1 (configuration not stated)	-1%	x	-22	x
C/C(=N\NC(=O)c1cc(-c2cccnc2)nc2ccccc12)c1ccc(O)cc1O	3%	x	-92*	x

Screens as filed in PubChem BioAssay.
